Reference: PubChem BioAssay AID1159580 (chemical genetic matrix, 2015)
Values joined by “and” are separate entries in the source; they are usually repeats but may differ in a detail not shown here. Equal entries are not always repeated. The whole screen tested about 5,500 compounds, of which about 2,000 (36%) were called active. About 18% were inconclusive and are not listed. Rule as the data show it: active = normalized growth mostly below about 0.91 (no sharp cut-off); inconclusive = no clear call, values can overlap the other calls; inactive = mostly above about 0.92. This is one part of the list.

Assay: chemical genetic growth profiling, strain panel (AID 1159580);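 also: tested at 20 µM; growth read once vehicle control cultures reached saturation at 30 °C; 1 = growth at the plate median or of vehicle wells; lower values mean less growth of the strain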
Conditions: S. cerevisiae deletion strains, growth OD
[1] = locus YJR075W, strain HOC1, stronger effect = lower value
[2] = locus YMR263W, strain SAP30, stronger effect = lower value
[3] = locus YMR307W, strain GAS1, stronger effect = lower value
[4] = locus YNL153C, strain GIM3, stronger effect = lower value

Measured: normalized growth

NC(N)=N/N=C/c1c(Cl)cccc1Cl
inactive: locus YAL026C, strain drs2, stronger effect = lower value 0.976 | locus YAL030W, strain snc1, stronger effect = lower value 0.981 | locus YBL061C, strain skt5, stronger effect = lower value 0.986 | locus YBR009C, strain hhf1, stronger effect = lower value 0.941 | locus YBR021W, strain FUR4, stronger effect = lower value 1.01 | locus YBR023C, strain chs3, stronger effect = lower value 0.968 | locus YBR171W, strain sec66, stronger effect = lower value 0.982 | locus YBR229C, strain ROT2, stronger effect = lower value 1.02 | locus YBR231C, strain swc5, stronger effect = lower value 0.984 | locus YBR279W, strain paf1, stronger effect = lower value 0.975 | locus YCL011C, strain gbp2, stronger effect = lower value 0.963 | locus YCL016C, strain dcc1, stronger effect = lower value 0.954 | locus YCL029C, strain bik1, stronger effect = lower value 1.01 | locus YCL069W, strain vba3, stronger effect = lower value 0.973 | locus YCR088W, strain abp1, stronger effect = lower value 0.973 | locus YDL005C, strain med2, stronger effect = lower value 0.972 | locus YDL035C, strain GPR1, stronger effect = lower value 1.02 | locus YDL040C, strain nat1, stronger effect = lower value 0.982 | locus YDL074C, strain BRE1, stronger effect = lower value 1.02 | locus YDL101C, strain DUN1, stronger effect = lower value 1.01 | locus YDL134C, strain PPH21, stronger effect = lower value 1.02 | locus YDL185W, strain tfp1, stronger effect = lower value 1.02 | locus YDL192W, strain arf1, stronger effect = lower value 1.03 | locus YDR001C, strain nth1, stronger effect = lower value 0.972 | locus YDR069C, strain doa4, stronger effect = lower value 0.968 | locus YDR101C, strain arx1, stronger effect = lower value 1.01 | locus YDR137W, strain rgp1, stronger effect = lower value 0.922 | locus YDR159W, strain sac3, stronger effect = lower value 0.919 | locus YDR162C, strain NBP2, stronger effect = lower value 1.02 | locus YDR195W, strain ref2 0.97 | locus YDR297W, strain sur2, stronger effect = lower value 0.978 | locus YDR318W, strain mcm21, stronger effect = lower value 1.01 | locus YDR334W, strain swr1, stronger effect = lower value 0.977 | locus YDR335W, strain msn5, stronger effect = lower value 0.976 | locus YDR388W, stronger effect = lower value 1.01 | locus YDR392W, strain spt3, stronger effect = lower value 0.916 | locus YDR502C, strain sam2, stronger effect = lower value 1.03 | locus YEL003W, strain gim4, stronger effect = lower value 0.963 | locus YEL037C, strain rad23, stronger effect = lower value 0.984 | locus YEL061C, strain CIN8 (second series), stronger effect = lower value 0.972 | locus YEL061C, strain CIN8, stronger effect = lower value 1.01 | locus YER015W, strain faa2, stronger effect = lower value 0.992 | locus YER016W, strain bim1, stronger effect = lower value 0.938 | locus YER110C, stronger effect = lower value 1.02 | locus YER111C, strain swi4, stronger effect = lower value 0.963 | locus YER155C, strain BEM2 (second series), stronger effect = lower value 0.989 | locus YER155C, strain BEM2, stronger effect = lower value 1 | locus YER167W, strain BCK2, stronger effect = lower value 1 | locus YFR010W, strain ubp6, stronger effect = lower value 0.988 | locus YGL078C, strain dbp3, stronger effect = lower value 1.03 | locus YGL086W, strain mad1, stronger effect = lower value 1.01 | locus YGL167C, strain pmr1, stronger effect = lower value 0.981 | locus YGL173C, strain kem1, stronger effect = lower value 0.977 | locus YGL227W, strain vid30, stronger effect = lower value 0.964 | locus YGL240W, strain doc1, stronger effect = lower value 0.986 | locus YGL248W, strain PDE1, stronger effect = lower value 1.01 | locus YGL253W, strain hxk2, stronger effect = lower value 0.96 | locus YGR135W, strain pre9, stronger effect = lower value 1.03 | locus YGR252W, strain gcn5, stronger effect = lower value 1.03 | locus YHR013C, strain ard1, stronger effect = lower value 0.889 | locus YHR027C, strain rpn1, stronger effect = lower value 0.967 | locus YHR030C, strain SLT2, stronger effect = lower value 1 and 0.981 | locus YHR079C, strain IRE1 (second series), stronger effect = lower value 1 | locus YHR079C, strain IRE1, stronger effect = lower value 0.987 | locus YHR094C, strain hxt1, stronger effect = lower value 1.01 | locus YHR129C, strain ARP1, stronger effect = lower value 1.01 | locus YHR142W, strain chs7, stronger effect = lower value 0.978 | locus YHR200W, strain rpn10, stronger effect = lower value 1.03 | locus YIL066C, strain RNR3, stronger effect = lower value 1.02 | locus YIL073C, strain SPO22, stronger effect = lower value 1.04 | locus YIL125W, strain kgd1, stronger effect = lower value 1.01 | locus YIR030C, strain dcg1, stronger effect = lower value 1.01 | locus YJL092W, strain hpr5, stronger effect = lower value 0.978 | locus YJL095W, strain BCK1 (second series), stronger effect = lower value 0.982 | locus YJL095W, strain BCK1, stronger effect = lower value 1 and 0.981 | locus YJL115W, strain asf1, stronger effect = lower value 0.964 | locus YJL129C, strain trk1, stronger effect = lower value 1.03 | locus YJL134W, strain LCB3, stronger effect = lower value 1 | locus YJL154C, strain vps35, stronger effect = lower value 0.969 | locus YJL164C, strain tpk1, stronger effect = lower value 0.931 | locus YJL166W, strain qcr8, stronger effect = lower value 0.996 | locus YJL168C, strain set2, stronger effect = lower value 1.01 | locus YJL187C, strain SWE1 (second series), stronger effect = lower value 1.02 | locus YJR043C, strain POL32, stronger effect = lower value 1.02 | locus YJR066W, strain TOR1, stronger effect = lower value 0.936 | [1] 1.01 | locus YKL009W, strain mrt4, stronger effect = lower value 1.01 | locus YKL068W, stronger effect = lower value 1.01 | locus YKL085W, strain MDH1 (second series), stronger effect = lower value 1 | locus YKL085W, strain MDH1, stronger effect = lower value 1 | locus YKL160W, strain elf1, stronger effect = lower value 0.983 | locus YKL190W, strain CNB1, stronger effect = lower value 1.01 | locus YKR001C, strain vps1, stronger effect = lower value 1.05 | locus YKR026C, strain gcn3, stronger effect = lower value 0.991 | locus YKR091W, strain srl3, stronger effect = lower value 0.979 | locus YLL001W, strain dnm1, stronger effect = lower value 1.01 | locus YLL026W, stronger effect = lower value 0.977 | locus YLL041C, strain sdh2, stronger effect = lower value 0.981 | locus YLR027C, strain aat2, stronger effect = lower value 0.977 | locus YLR039C, strain RIC1, stronger effect = lower value 0.965 | locus YLR058C, strain SHM2, stronger effect = lower value 1.02 | locus YLR102C, strain apc9, stronger effect = lower value 1.01 | locus YLR113W, strain HOG1, stronger effect = lower value 1 | locus YLR221C, strain rsa3, stronger effect = lower value 0.968 | locus YLR258W, strain gsy2, stronger effect = lower value 0.973 | locus YLR262C, strain YPT6 (second series), stronger effect = lower value 0.978 | locus YLR262C, strain YPT6, stronger effect = lower value 1.02 | locus YLR268W, strain sec22, stronger effect = lower value 1 | locus YLR320W, strain mms22, stronger effect = lower value 0.949 | locus YLR330W, strain CHS5, stronger effect = lower value 1.01 | locus YLR342W, strain FKS1 (second series), stronger effect = lower value 1.02 | locus YLR342W, strain FKS1, stronger effect = lower value 0.977 | locus YLR357W, strain rsc2, stronger effect = lower value 0.972 | locus YLR370C, strain arc18, stronger effect = lower value 0.974 | locus YLR371W, strain rom2, stronger effect = lower value 1.02 | locus YLR384C, strain iki3, stronger effect = lower value 0.99 | locus YLR418C, strain cdc73, stronger effect = lower value 1.02 | locus YML016C, strain PPZ1, stronger effect = lower value 1.01 | locus YML032C, strain rad52, stronger effect = lower value 1.02 | locus YML120C, strain ndi1, stronger effect = lower value 0.977 | locus YML124C, strain tub3, stronger effect = lower value 1.01 | locus YMR058W, strain fet3, stronger effect = lower value 0.971 | locus YMR078C, strain ctf18, stronger effect = lower value 1.02 | locus YMR125W, strain sto1, stronger effect = lower value 0.931 | locus YMR129W, stronger effect = lower value 0.984 | locus YMR205C, strain PFK2, stronger effect = lower value 0.986 | locus YMR223W, strain ubp8, stronger effect = lower value 1.02 | locus YMR231W, strain pep5, stronger effect = lower value 0.987 | [2] 1.01 | [3] 0.988 | locus YNL067W, strain RPL9B, stronger effect = lower value 1.01 | locus YNL071W, strain lat1, stronger effect = lower value 0.982 | locus YNL128W, strain TEP1, stronger effect = lower value 1.02 | [4] 1.01 | locus YNL183C, strain NPR1, stronger effect = lower value 0.952 | locus YNL209W, strain ssb2, stronger effect = lower value 0.968 | locus YNL233W, strain BNI4, stronger effect = lower value 1 | locus YNL250W, strain rad50, stronger effect = lower value 1.04 | locus YNL271C, strain bni1, stronger effect = lower value 1.02 | locus YNL298W, strain CLA4, stronger effect = lower value 1.05 | locus YNL307C, strain MCK1, stronger effect = lower value 1.02 | locus YNL322C, strain KRE1 (second series), stronger effect = lower value 0.956 | locus YNL322C, strain KRE1, stronger effect = lower value 1 | locus YNR049C, strain mso1, stronger effect = lower value 0.966 | locus YNR052C, strain pop2, stronger effect = lower value 1.01 | locus YOL012C, strain htz1 0.878 | locus YOL147C, strain pex11, stronger effect = lower value 1.02 | locus YOR001W, strain rrp6, stronger effect = lower value 0.957 | locus YOR061W, strain CKA2, stronger effect = lower value 1.01 | locus YOR069W, strain VPS5, stronger effect = lower value 1.01 | locus YOR070C, strain gyp1, stronger effect = lower value 0.977 | locus YOR080W, strain dia2, stronger effect = lower value 0.98 | locus YOR083W, strain WHI5, stronger effect = lower value 0.952 | locus YOR106W, strain vam3, stronger effect = lower value 0.993 | locus YOR136W, strain idh2, stronger effect = lower value 1.02 | locus YOR144C, strain elg1, stronger effect = lower value 1.02 | locus YOR184W, strain ser1, stronger effect = lower value 1.02 | locus YOR231W, strain MKK1, stronger effect = lower value 0.987 | locus YOR265W, strain rbl2, stronger effect = lower value 0.985 | locus YOR270C, strain vph1, stronger effect = lower value 0.922 | locus YOR290C, strain snf2, stronger effect = lower value 0.918 | locus YOR316C, strain cot1, stronger effect = lower value 1.01 | locus YPL051W, strain arl3, stronger effect = lower value 0.981 | locus YPL078C, strain atp4, stronger effect = lower value 0.974 | locus YPL106C, strain sse1, stronger effect = lower value 0.921 | locus YPL240C, strain hsp82, stronger effect = lower value 0.977 | locus YPL241C, strain CIN2, stronger effect = lower value 1.02 | locus YPL256C, strain CLN2, stronger effect = lower value 0.987 | locus YPR119W, strain clb2, stronger effect = lower value 1.02 | locus YPR141C, strain kar3, stronger effect = lower value 1.02 | locus YPR163C, strain tif3, stronger effect = lower value 1.02 | locus YPR167C, strain met16, stronger effect = lower value 1.01 | strain wtn01, stronger effect = lower value 1.01
active: locus YAL021C, strain ccr4, stronger effect = lower value 0.887 | locus YNL248C, strain rpa49, stronger effect = lower value 0.884

NC(N)=NN=Cc1c(Cl)cccc1Cl
inactive: locus YAL040C, strain CLN3, stronger effect = lower value 0.994 | locus YCL061C, strain MRC1 (second series), stronger effect = lower value 0.999 | locus YDR363W, strain ESC2, stronger effect = lower value 1.01 | locus YER002W, strain NOP16, stronger effect = lower value 1.01 | [1] 1.01 | [2] 1 | [3] 1.01 | [4] 0.999 | locus YNL175C, strain NOP13, stronger effect = lower value 1.02 | locus YNL197C, strain WHI3, stronger effect = lower value 1 | locus YNL224C, strain SQS1, stronger effect = lower value 1.01 | locus YOR083W, strain WHI5 (second series), stronger effect = lower value 1.01
